# Target: IPO9
# Experiment: pooled miR-30 sensor sort-seq; sequence = guide strand
# Conditions: shRNA
# Further: reference of the scale not given here.
row,Sequence,sensor-assay potency score (higher = more potent)
1,TTATCGATTCTCTCAACCCATT,-1.16
2,TTACAGAGTGCCACAGAGCTGA,-0.313
3,TTGTCATCTGCATTGATGCCAT,-0.517
4,TTTGTATTTCGTACTACTGTTG,-0.688
5,TTTTTGGCTGACTTAGAGCGGG,-0.902
6,TTCTAGCTGAGTGTGCACCAGA,-0.519
7,TATTGTTTCAAGATGACTGATG,-0.429
8,TTGCTTTCCATGCTTGCTGTGA,-0.476
9,TTTGCTTATCGATTCTCTCAAC,-1.05
10,TAATCTGTTCTTCAGCAGCCGC,-1.2
11,TTGTATTTCGTACTACTGTTGT,-0.494

# Target: IQCF1
# Experiment: as above
# Conditions: shRNA
row,Sequence,sensor-assay potency score (higher = more potent)
1,ATACACTCTGTCACAATGCAAG,-1.11
2,TTGAGCACCTGGCAATAGCGTC,-1.02
3,TAGCCTCTGCCTTTGACTCTGC,-0.296
4,TTGATCTTGGTGGCTACCGTAT,-0.916
5,TGGAGTTTTAGCCTCTGCCTTT,-0.954
6,TTTCTCATTGGCATTGTCCACT,-0.377
7,TTGGCTGTGACTCTGTACTGGC,-0.0836
8,TACCGTATCTTTGTCAGAGAGC,-0.874
9,TTGTCCACTGTCTGTGTCTCAA,-0.831
10,TTCTTCAGAATCTTGGACAGTA,0.482
11,ATCTTTGTCAGAGAGCTTCTTT,0.163
12,TTTGAGGGTTCCTTCGTCTTTT,-0.864

# Target: IQCJ
# Experiment: as above
# Conditions: shRNA
row,Sequence,sensor-assay potency score (higher = more potent)
1,TCGCTGAATGATTTTCACCTTT,-0.759
2,TTGAGAGTATGTATGAACCCAG,0.0169
3,TCTCTGAGGAGACAGAGGGTGG,-1.51
4,TTCTCTGAGGAGACAGAGGGTG,-0.857
5,TTTTCCATCATTAACTTGTTCT,-0.253
6,TAGAGAAGAATCACCTTCCTTC,0.583
7,TCCATCATTAACTTGTTCTAGA,-0.697
8,TTCCATCATTAACTTGTTCTAG,-0.41
9,TAGAGGATTCTGCAATCTTTTC,-1.5
10,ATATTTTCCATCATTAACTTGT,0.105
11,TCGGAGAAGGTGTTCATGCTGA,-0.401

# Target: IREB2
# Experiment: as above
# Conditions: shRNA
row,Sequence,sensor-assay potency score (higher = more potent)
1,TTTAGATACATCGAAGAACTTC,-0.321
2,TAGTATAACATGTTCTTCCTCT,0.5
3,TCAACTGTAAGATCTGTCGGAC,0.203
4,TAAAATTCCACAGGTAACCAAA,-1.05
5,TATTGTAGTTCGATCAACTATA,-0.8
6,TTCGAAACAATTTCACAGCTTT,1.18
